# Laboratory results published in the supplement of paper PMC7724964.
# ± gives the standard deviation of the averaged measurements.
# T1: ARID4A 568-634 Tudor-knot (domain begin residue: 568, domain end residue: 634), P29374
# T1 chain: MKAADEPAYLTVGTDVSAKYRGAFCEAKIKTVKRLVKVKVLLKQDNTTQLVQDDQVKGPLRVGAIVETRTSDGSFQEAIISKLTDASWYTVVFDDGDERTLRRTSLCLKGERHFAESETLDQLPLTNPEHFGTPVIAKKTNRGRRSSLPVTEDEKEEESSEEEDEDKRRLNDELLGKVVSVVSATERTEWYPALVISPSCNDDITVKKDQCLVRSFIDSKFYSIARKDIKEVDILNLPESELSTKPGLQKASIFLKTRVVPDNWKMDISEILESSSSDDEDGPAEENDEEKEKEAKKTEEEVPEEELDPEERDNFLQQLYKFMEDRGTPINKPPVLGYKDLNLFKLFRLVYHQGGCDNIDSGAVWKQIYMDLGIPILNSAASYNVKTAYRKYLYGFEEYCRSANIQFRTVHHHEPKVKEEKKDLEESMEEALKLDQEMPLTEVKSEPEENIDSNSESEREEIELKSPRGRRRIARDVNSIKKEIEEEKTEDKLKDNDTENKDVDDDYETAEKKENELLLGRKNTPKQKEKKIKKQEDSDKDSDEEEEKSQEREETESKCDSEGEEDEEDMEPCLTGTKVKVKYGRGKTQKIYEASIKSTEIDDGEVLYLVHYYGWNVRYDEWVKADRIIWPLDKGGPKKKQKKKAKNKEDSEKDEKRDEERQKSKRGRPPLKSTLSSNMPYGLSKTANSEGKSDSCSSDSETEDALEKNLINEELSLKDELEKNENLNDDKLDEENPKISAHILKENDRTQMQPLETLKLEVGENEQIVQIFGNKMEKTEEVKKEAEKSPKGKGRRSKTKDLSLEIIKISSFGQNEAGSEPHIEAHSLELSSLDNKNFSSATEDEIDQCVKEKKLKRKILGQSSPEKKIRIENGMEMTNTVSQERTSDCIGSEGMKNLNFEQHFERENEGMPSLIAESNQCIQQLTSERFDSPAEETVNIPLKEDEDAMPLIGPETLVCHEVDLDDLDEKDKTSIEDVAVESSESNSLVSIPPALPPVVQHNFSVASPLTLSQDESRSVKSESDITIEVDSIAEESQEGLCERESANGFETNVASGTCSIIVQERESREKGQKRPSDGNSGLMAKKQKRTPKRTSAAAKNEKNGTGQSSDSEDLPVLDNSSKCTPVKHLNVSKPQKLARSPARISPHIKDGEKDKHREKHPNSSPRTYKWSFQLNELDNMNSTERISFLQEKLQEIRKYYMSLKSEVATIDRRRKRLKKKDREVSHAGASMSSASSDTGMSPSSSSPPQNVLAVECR
# T2: TDRD1 261-449 TUDOR (domain begin residue: 261, domain end residue: 449), Q9BXT4
# T2 chain: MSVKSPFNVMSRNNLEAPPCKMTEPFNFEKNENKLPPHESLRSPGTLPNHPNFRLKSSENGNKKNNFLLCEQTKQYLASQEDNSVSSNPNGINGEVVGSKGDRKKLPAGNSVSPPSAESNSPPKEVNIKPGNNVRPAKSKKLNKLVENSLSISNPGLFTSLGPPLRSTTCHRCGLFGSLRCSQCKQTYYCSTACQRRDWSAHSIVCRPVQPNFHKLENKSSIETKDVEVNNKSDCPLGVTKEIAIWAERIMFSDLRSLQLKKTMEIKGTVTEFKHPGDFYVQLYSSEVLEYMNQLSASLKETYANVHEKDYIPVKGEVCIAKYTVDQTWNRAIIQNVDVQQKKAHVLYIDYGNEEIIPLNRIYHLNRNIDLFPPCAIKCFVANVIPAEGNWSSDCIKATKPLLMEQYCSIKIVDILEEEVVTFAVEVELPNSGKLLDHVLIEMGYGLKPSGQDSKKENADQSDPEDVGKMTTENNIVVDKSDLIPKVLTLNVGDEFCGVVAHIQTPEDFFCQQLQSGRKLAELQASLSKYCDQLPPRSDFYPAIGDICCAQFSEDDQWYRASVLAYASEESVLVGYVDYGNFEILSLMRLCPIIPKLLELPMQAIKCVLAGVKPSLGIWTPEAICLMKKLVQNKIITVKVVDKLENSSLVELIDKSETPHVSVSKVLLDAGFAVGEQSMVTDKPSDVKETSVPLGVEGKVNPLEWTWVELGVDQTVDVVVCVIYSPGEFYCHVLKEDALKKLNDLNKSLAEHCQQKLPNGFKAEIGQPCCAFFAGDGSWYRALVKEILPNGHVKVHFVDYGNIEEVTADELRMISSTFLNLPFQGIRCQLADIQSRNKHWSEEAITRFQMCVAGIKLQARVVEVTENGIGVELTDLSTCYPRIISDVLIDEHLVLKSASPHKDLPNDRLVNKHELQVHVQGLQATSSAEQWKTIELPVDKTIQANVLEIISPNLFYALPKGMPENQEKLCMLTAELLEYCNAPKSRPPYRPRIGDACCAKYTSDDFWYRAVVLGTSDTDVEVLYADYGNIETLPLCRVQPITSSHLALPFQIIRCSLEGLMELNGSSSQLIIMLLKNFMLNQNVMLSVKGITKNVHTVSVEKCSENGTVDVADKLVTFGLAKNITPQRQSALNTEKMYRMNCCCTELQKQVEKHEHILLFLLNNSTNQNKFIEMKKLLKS
# T3: ZGPAT 120-268 zf-CCCH+TUDOR (domain begin residue: 120, domain end residue: 268), Q8N5A5
# T3 chain: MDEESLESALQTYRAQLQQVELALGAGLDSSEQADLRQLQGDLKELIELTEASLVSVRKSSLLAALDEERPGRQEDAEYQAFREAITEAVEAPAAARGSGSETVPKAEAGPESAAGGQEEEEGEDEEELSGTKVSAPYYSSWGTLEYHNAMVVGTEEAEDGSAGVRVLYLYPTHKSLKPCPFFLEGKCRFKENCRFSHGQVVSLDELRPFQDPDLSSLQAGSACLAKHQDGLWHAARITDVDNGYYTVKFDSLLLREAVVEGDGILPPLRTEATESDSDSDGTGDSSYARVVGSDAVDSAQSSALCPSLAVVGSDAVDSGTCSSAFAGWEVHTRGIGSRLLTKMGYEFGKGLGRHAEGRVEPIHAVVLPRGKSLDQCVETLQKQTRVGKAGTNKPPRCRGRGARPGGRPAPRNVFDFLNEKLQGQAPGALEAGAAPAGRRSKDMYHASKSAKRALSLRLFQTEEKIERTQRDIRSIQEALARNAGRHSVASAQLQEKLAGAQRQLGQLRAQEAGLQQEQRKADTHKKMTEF
# T4: TDRKH 290-430 TUDOR+SNase (domain begin residue: 290, domain end residue: 430), Q9Y2W6
# T4 chain: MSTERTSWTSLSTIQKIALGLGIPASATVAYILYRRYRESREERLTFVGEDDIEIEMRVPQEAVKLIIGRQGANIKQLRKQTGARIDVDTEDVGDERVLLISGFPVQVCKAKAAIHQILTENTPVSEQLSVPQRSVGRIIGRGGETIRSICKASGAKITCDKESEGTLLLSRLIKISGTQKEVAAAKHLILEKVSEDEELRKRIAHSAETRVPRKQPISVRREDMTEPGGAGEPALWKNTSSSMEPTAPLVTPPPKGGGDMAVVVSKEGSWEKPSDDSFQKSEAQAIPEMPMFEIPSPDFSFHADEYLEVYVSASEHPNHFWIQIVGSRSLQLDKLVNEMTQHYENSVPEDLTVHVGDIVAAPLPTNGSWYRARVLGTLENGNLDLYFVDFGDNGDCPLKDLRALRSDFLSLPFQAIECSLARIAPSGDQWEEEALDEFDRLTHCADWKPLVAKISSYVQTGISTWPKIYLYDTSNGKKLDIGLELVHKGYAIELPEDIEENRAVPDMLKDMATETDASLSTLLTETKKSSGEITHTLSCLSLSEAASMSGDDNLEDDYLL
# T5: SND1 650-910 TUDOR+SNase (domain begin residue: 650, domain end residue: 910), Q7KZF4
# T5 chain: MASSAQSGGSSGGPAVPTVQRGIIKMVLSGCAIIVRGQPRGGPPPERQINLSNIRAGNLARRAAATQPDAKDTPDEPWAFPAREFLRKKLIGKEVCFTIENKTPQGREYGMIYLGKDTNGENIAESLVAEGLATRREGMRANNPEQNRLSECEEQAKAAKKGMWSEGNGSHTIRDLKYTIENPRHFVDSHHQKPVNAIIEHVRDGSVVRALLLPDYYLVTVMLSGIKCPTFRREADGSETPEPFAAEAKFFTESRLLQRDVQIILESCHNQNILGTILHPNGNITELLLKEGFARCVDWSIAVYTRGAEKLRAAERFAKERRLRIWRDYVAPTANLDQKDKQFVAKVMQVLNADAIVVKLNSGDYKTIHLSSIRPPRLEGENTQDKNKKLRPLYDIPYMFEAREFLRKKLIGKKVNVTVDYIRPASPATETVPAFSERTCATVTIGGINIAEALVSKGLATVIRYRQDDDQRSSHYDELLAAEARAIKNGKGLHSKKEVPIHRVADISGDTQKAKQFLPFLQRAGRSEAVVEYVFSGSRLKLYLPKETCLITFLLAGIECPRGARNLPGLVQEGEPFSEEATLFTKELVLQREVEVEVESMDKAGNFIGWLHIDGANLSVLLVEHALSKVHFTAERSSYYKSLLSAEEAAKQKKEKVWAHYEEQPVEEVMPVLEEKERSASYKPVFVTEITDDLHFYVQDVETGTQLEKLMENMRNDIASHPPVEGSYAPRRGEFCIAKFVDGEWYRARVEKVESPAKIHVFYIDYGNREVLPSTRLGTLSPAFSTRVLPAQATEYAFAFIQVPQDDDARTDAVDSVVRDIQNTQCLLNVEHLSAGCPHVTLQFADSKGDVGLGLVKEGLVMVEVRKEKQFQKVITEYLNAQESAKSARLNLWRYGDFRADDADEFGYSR
# Experiments:
# Experiment in all cases: phage ELISA signal ratio (GST-PRM binding over GST background); higher = stronger binding of peptide-phage to the PRM
# [1] = molecular target: T1, ARID4A 568-634 Tudor-knot (domain begin …
# Description: (§1)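 Phage-displayed random hexadecapeptides (Cys-free, flanked by invariant Gly linkers, fused to the M13 P8 major coat protein) were selected over 5 rounds against GST-fused human PRM domains. Individual clones from rounds 4-5 were tested by phage ELISA, and positive clones binding the target but not GST were sequenced. Values are the ELISA signal ratio of target over background (GST); the background signal is given separately.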
# [2] = molecular target: T2, TDRD1 261-449 TUDOR (domain begin …
# Description: as §1
# [3] = molecular target: T3, ZGPAT 120-268 zf-CCCH+TUDOR (domain …
# Description: as §1
# [4] = molecular target: KMT2C 1055-1137 PHD (domain begin residue: 1055, domain end residue: 1137)
# Description: as §1
# [5] = molecular target: KMT2C 995-1055 PHD (domain begin residue: 995, domain end residue: 1055)
# Description: as §1
# [6] = molecular target: SETD1A 2-220 RRM_1 (domain begin residue: 2, domain end residue: 220), O15047
# Description: as §1
# [7] = molecular target: T4, TDRKH 290-430 TUDOR+SNase (domain begin …
# Description: as §1
# [8] = molecular target: T5, SND1 650-910 TUDOR+SNase (domain begin …
# Description: as §1
# SETD1A 2-220 RRM_1 (domain begin residue: 2, domain end residue: 220), O15047, sequence (O15047 whole entry): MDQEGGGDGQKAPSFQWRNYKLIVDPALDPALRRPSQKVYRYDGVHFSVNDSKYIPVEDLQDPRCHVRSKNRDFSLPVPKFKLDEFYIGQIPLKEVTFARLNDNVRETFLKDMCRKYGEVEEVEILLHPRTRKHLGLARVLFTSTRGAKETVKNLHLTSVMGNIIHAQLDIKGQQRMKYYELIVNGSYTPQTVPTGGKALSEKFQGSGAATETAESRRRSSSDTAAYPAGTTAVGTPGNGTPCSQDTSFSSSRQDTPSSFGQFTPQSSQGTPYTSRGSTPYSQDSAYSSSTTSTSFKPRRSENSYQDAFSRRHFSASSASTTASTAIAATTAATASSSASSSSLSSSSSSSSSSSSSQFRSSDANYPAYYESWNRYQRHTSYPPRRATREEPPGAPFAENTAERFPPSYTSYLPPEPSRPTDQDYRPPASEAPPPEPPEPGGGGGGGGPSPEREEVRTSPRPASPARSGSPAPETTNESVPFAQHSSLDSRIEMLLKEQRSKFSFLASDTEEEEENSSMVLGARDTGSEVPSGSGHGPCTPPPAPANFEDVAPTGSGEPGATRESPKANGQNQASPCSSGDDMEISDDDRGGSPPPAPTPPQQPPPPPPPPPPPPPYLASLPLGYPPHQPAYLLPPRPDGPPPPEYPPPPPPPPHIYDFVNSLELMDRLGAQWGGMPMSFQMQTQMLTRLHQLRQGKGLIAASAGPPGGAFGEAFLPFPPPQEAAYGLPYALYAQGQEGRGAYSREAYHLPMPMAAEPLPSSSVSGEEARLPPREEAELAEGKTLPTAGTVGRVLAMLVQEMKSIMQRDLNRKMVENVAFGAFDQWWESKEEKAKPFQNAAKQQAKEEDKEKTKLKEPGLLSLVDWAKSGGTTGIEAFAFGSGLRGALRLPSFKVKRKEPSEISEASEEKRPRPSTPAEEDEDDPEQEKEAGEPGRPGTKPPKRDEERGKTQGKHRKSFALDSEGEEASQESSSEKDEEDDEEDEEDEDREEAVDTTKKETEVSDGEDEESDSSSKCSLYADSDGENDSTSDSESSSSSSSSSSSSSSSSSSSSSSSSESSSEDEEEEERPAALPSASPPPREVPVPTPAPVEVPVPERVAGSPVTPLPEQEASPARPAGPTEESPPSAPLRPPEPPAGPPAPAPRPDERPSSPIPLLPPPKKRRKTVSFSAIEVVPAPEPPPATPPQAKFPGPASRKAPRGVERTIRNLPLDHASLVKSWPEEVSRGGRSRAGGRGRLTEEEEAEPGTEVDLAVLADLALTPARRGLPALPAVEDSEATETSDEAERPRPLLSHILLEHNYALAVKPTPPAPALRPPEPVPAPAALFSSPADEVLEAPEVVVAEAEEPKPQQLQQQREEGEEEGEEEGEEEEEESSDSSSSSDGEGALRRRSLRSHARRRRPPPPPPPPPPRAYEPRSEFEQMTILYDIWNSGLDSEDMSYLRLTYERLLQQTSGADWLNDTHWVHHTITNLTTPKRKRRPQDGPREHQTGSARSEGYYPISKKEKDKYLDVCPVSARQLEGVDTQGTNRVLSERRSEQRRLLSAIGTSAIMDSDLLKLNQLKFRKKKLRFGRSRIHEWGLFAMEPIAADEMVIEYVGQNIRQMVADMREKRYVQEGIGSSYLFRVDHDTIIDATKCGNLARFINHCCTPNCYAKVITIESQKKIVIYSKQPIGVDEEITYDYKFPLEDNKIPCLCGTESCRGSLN
binder,measurement,setting,value
QQVVDMQQMWQQWIEI,phage ELISA signal ratio,[1],4.93
DYMSHLFDTMSGVQFQ,phage ELISA signal ratio,[1],6.29
same,phage ELISA signal ratio,[2],8.02
MLHDGWLMPGMTHSVN,phage ELISA signal ratio,[1],8.8
same,phage ELISA signal ratio,[3],4.63
GLDLDYWTMPGLETLL,phage ELISA signal ratio,[1],8.9
STDIWDMWREWNEIDM,phage ELISA signal ratio,[1],9.5 ± 0.67
same,phage ELISA signal ratio,[4],6.74
same,phage ELISA signal ratio,[5],5.38
same,phage ELISA signal ratio,[6],12
same,phage ELISA signal ratio,[2],9.16
same,phage ELISA signal ratio,[7],6.85
NWDMWMEEQYDPSVML,phage ELISA signal ratio,[1],9.12
EQLEPWLMPGQSQLFG,phage ELISA signal ratio,[1],9.13
PWDEIWEDMIEWPLPQ,phage ELISA signal ratio,[1],9.72
DWWDMWAQGDILEIHS,phage ELISA signal ratio,[1],11.5
DGWGWDHIEIEMPYEE,phage ELISA signal ratio,[1],12.4
same,phage ELISA signal ratio,[8],8.36
